Assay results reported in PubChem BioAssay AID504333 (National Center for Advancing Translational Sciences (NCATS), 2011).
The whole screen tested about 360,000 compounds, of which about 16,000 (4.4%) were called active. About 9% were inconclusive and are not listed. Only a selection was taken, and actives are over-represented in it overall. A number with no mark means an inactive call. Calls follow the shape of the dose curve; as a rule, active = well fitted inhibition curve with a large enough effect; inconclusive = small, poorly fitted or top-dose-only effect; inactive = no such curve, though single readings can be large or run the other way.

target: Bromodomain adjacent to zinc finger domain protein 2B (Homo sapiens) (UniProt Q9UIF8); assay: qHTS Assay for Inhibitors of BAZ2B; details: AlphaScreen BAZ2B-H3K14Ac peptide displacement; series mostly up to 114 µM; activity change, negative = inhibition: at the top concentration; also: nearly all actives have a fitted effect of over 60% in size
Sequence (Q9UIF8 whole entry, looked up, the tested form may be a part): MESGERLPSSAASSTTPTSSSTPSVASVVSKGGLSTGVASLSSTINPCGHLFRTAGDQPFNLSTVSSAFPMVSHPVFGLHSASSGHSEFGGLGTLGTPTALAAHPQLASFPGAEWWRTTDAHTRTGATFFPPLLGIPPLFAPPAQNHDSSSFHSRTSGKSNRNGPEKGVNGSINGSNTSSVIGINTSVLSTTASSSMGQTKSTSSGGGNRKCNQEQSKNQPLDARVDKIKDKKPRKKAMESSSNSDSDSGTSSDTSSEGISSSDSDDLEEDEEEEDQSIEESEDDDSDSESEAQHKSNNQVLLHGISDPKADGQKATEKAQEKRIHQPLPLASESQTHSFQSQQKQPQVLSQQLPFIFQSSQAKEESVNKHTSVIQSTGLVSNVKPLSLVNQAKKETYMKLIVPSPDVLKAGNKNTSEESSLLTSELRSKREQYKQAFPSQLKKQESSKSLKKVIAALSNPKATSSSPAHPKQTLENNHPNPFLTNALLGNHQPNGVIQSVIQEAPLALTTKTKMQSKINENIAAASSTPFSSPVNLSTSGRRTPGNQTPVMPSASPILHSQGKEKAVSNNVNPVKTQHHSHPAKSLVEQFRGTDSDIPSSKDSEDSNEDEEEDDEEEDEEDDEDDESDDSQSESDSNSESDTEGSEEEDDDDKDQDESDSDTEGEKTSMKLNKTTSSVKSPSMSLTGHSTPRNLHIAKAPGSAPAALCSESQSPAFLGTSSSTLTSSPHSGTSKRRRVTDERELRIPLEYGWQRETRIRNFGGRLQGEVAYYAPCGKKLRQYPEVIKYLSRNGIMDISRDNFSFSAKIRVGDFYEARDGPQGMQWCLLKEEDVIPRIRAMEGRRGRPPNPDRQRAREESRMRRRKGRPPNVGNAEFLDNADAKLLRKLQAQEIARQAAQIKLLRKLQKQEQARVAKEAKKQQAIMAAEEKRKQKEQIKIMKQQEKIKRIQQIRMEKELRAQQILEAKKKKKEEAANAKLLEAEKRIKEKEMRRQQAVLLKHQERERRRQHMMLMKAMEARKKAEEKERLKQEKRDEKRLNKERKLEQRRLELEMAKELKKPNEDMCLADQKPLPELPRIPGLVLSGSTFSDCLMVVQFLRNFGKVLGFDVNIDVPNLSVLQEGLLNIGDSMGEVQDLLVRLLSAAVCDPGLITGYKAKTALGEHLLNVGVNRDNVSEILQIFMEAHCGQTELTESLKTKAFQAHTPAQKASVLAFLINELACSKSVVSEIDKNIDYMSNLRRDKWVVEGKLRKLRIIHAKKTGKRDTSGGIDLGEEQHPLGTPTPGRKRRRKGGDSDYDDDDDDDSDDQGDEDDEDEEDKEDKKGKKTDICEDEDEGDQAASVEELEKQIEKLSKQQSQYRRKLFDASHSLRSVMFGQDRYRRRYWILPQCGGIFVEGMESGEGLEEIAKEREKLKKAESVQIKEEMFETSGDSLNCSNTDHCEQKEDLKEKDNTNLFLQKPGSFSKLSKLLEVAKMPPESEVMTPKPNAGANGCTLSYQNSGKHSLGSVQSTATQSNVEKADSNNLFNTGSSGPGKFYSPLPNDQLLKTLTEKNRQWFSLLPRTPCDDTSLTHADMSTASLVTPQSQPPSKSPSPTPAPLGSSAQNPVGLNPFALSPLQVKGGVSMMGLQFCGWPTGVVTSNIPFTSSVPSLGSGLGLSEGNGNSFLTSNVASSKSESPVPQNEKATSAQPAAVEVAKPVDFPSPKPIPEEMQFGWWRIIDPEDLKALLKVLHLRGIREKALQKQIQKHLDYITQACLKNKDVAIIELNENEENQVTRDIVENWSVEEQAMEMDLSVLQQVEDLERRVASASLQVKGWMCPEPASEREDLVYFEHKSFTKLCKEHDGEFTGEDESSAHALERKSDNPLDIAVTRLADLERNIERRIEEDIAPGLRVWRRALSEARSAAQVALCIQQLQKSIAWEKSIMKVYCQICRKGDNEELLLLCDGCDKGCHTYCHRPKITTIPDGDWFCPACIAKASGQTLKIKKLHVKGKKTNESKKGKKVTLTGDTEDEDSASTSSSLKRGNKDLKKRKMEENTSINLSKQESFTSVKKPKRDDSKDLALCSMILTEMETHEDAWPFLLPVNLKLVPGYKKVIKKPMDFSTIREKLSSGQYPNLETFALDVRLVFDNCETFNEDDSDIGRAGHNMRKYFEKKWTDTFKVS
How it was run: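 In this displacement format the biotinylated H3(5-23) peptide acetylated at Lys14 serves as ligand at 50 nM, with BAZ2B at 50 nM in PBS pH 7.4 containing 0.01% Tween-20. Donor and acceptor beads are 10 ug/mL final.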
% is scaled to controls: 0 for no effect and ±100 for the full control effect; potency is read from the fitted curve at half-maximal effect.

| SMILES | activity change, negative = inhibition | Potency |
| --- | --- | --- |
| COc1ccccc1OCC(=O)O/N=C(\N)c1ccccn1 | -12.8% | – |
| O=C(NCCCn1ccnc1)c1cc(-c2ccccc2)on1 | -27.5% | – |
| CC(C)(C)OC(=O)N1CCC(NC(=O)c2[nH]cnc2C(=O)N[C@@H](Cc2ccccc2)C(=O)OCc2ccccc2)CC1 | -15.2% | – |
| Cc1ccccc1NC(=O)Cn1c(=O)n(CC2CCC(C(=O)NCCc3ccccc3)CC2)c(=O)c2ccccc21 (stereo not given) | -1.6% | – |
| COc1cc(C(=O)Nc2ccc(-n3c(C)nc4ccccc4c3=O)cc2)cc(OC)c1OC | -14.7% | – |
| CCCCc1nc2ccccc2c(=O)n1NC(=O)c1c(O)c2cccc3c2n(c1=O)CC3 | 23.1% | – |
| COc1cc(C(=O)N(Cc2ccc(C(C)C)cc2)C2CCS(=O)(=O)C2)cc(OC)c1OC (stereo not given) | 2.98% | – |
| CCOC(=O)c1ccc(NC(=O)CCS(=O)(=O)c2ccc(C)cc2)cc1 | 6.69% [at 57.1 µM] | – |
| Cc1ccc(OCCCCN2CCCCC2)c(Br)c1 | – | 50.1 µM (active) |
| CCOC(=O)N1CCc2c(sc3c2c(=O)n(Cc2ccccc2)c(=O)n3CC(=O)Nc2cccc(C)c2)C1 | 3.88% | – |
| Cc1cccc(C(=O)Nc2ccc(-c3nc4ncccc4o3)cc2C)c1 | -1.15% | – |
| CC(C)(C)C1C/C(=C/c2ccco2)C(=O)/C(=C/c2ccco2)C1 (stereo not given) | – | 25.1 µM (active) |
| CCOc1ccc(CNC(=O)c2ccc3nc(CC)c(CC)nc3c2)cc1OC | -2.35% | – |
| COc1cc(OC)cc(C(=O)Nc2ccc3nc(Nc4cccc(C(F)(F)F)c4)cc(C)c3c2)c1 | -4.94% | – |
| c1ccc(CSc2nnc(-c3ccco3)c(-c3ccco3)n2)cc1 | – | 20 µM (active) |
| O=C(Nc1nnc(C2=COCCO2)o1)c1ccc([N+](=O)[O-])s1 | – | 79.4 µM (active) |
| O=C(NCc1ccccc1)C(=O)NCC(c1ccco1)S(=O)(=O)c1ccc(Cl)cc1 (stereo not given) | -0.73% | – |
| CCCCc1nc2ccccc2c(NC(=O)CN2CCN(C)CC2)c1CCC | – | 50.1 µM (active) |
| COc1ccc(S(=O)(=O)N2CCCCC2)cc1C(=O)NC1CCS(=O)(=O)C1 (stereo not given) | -1.06% | – |
| OC(CNCCc1ccc(Cl)cc1Cl)COc1ccccc1 (stereo not given) | – | 70.8 µM (active) |
| O=C(CC(c1cccs1)N1Cc2ccccc2C1=O)Nc1ccc(F)cc1F (stereo not given) | -5.59% | – |
| Cc1ccc(CCNC(=O)c2ccc3c(c2)nc2n3CCC(C)C2)cc1 (stereo not given) | -1.73% | – |
| CC(=O)N1CCN(CC(c2ccccc2)c2ccccc2)CC1 | -23.7% | – |
| Cc1ccc(NC(=O)c2oc3ccccc3c2NC(=O)Cc2cccs2)cc1 | -17.6% | – |
| COc1cccc(NC(=O)C2C(c3ccccc3)C2(Cl)Cl)c1 (stereo not given) | 3.62% | – |

| SMILES | activity change, negative = inhibition | Potency |
| --- | --- | --- |
| COc1cc(OC)cc(C(=O)NCCSCc2ccco2)c1 | 1.54% | – |
| O=C(Nc1ccc(-c2nc3cc(NC(=O)c4ccccc4Cl)ccc3o2)cc1)c1ccccc1Cl | 10.3% | – |
| CCN(CCCNC(=O)Cn1ncc2c3ccccc3n(C)c2c1=O)Cc1ccccc1 | -2.02% | – |
| C=CS(=O)c1sc(Cl)c(N2CCOCC2)c1[N+](=O)[O-] (stereo not given) | – | 39.8 µM (active) |
| COCCCNCC(=O)Nc1sc(C)c(C)c1C(=O)OC | – | 50.1 µM (active) |
| CCOc1ccc(Nc2nc3c(S(=O)(=O)c4cccc(Cl)c4)nnn3c3ccsc23)cc1 | -13% | – |
| CCOCCCNC(=O)c1c(NC(=O)c2nc(SC)ncc2Cl)sc2c1CCCC2 | -6% | – |
| CCCNc1ncnc2c1c(-c1ccccc1)cn2-c1ccc(OCC)cc1 | -26.2% | – |
| COC(=O)c1cc(NC(=O)c2cnc(SC)nc2-c2ccccc2)cc(C(=O)OC)c1 | 2.05% | – |
| Cc1ccc(-c2nnc(Nc3ccc(OCC(N)=O)cc3)c3ccccc23)cc1S(=O)(=O)NCC1CCCO1 (stereo not given) | -14.3% | – |
| Cn1nnnc1SCCCNCc1cccc(OCc2ccc(Cl)cc2)c1 | -10.3% | – |
| O=C(COc1ccc(Cl)cc1)Nc1ccccc1OCc1cc(=O)n2ccccc2n1 | 3.37% | – |
| CCc1ccccc1NC(=O)N1CCC2(CC1)Oc1ccccc1C(=O)N2Cc1ccccc1F | -2.22% | – |
| COc1ccc(CCN2C(=O)c3oc4cc(C)cc(C)c4c(=O)c3C2c2ccccc2F)cc1OC (stereo not given) | 7.46% | – |
| Cc1cccnc1NC(=O)c1cccc(S(=O)(=O)N2CCN(c3ccc(F)cc3)CC2)c1 | -30.1% | – |
| O=C(Nc1c(-c2ccc(F)cc2)nc2ccccn12)c1cccc(F)c1 | 1.7% | – |
| CCn1cc(C(=O)OCC(=O)Nc2cc(C)cc(C)c2)c(=O)c2ccc(C)nc21 | 3.94% | – |
| S=C(NCCc1ccccc1)NCC1CCCO1 (stereo not given) | 5.46% | – |
| CNCC(O)CN1CCN(c2ccccc2OC)CC1 (stereo not given) | -26% | – |
| Cc1ccccc1CNC(=O)c1ccc(NC(=O)N2CCCCc3ccccc32)cc1 | -1.37% | – |
| Cc1ccc2cccc(NC(=O)c3ccc(OC(C)C)cc3)c2n1 | -7.03% | – |
| CC1(C(=O)NCCc2c[nH]c3ccccc23)C=CC2(CCCCC2)N1C(=O)c1ccccc1 (stereo not given) | -37.5% | – |
| COc1cccc(NC(=O)CN(C)C(=O)/C=C/c2cn(-c3ccccc3)nc2-c2cccs2)c1 | -36.5% | – |
| NC(=O)c1c(Nc2nc3c(F)cccc3s2)sc2c1CCCC2 | -17.7% | – |
| COc1cc(/C=C/C2=CC(C)(C)NC(=S)N2)cc(OC)c1OC | -25.7% | – |

| SMILES | activity change, negative = inhibition | Potency |
| --- | --- | --- |
| CCc1ccccc1NC(=O)Cc1ccc(NC(=O)N2CCCCc3ccccc32)cc1 | -22.7% | – |
| NC(=O)CSc1nnc(NC(=O)c2ccc(Br)o2)s1 | – | 56.2 µM (active) |
| Cc1ccc(C(=O)N2c3ncnn3C3(CCCCC3)[C@@H]3CCCC[C@@H]32)cc1 | -14.5% | – |
| O=C(NC1CC(=O)N(c2ccc(F)cc2)C1)C1CCCCC1 (stereo not given) | 0.429% | – |
| COc1ccccc1CNC(=O)CCCn1c(=O)c2ccccc2n(CC(=O)Nc2ccc(C)cc2Cl)c1=O | -9.06% | – |
| CCOC(=O)N1CCc2c(sc3c2c(=O)n(-c2ccc(CC)cc2)c(=O)n3C)C1 | 2.66% | – |
| Oc1ccc(CNc2ccccc2O)cc1 | – | 44.7 µM (active) |
| CCCC(=O)Nc1cc2nn(-c3ccccc3)nc2cc1C | 2.37% | – |
| N#Cc1c(-c2ccccc2)c(-c2ccccc2)n[nH]c1=O | -11.4% | – |
| O=C(/C=C/c1ccco1)NC(=S)Nc1ccccc1Br | -36.4% | – |
| CC1=C(c2ccc(C)cc2)S(=O)(=O)NC1=NCCCN1CCN(c2cc(C)ccc2C)CC1 | -24.4% | – |
| CCOC(=O)C(Cc1ccc(N)cc1)N1C(=O)c2ccccc2C1=O (stereo not given) | -37.5% | – |
| Cc1cc(C)cc(NC(=O)CN2C(=O)c3ccccc3C2=O)c1 | 5.03% | – |
| Cc1cccc(OCCSc2nc3ccc(NC(=O)COc4ccccc4C)cc3s2)c1 | -0.749% | – |
| CCCNC(=S)N1CCC(NC(=O)c2ccc(OC)cc2)CC1 | -25.5% | – |
| COc1ccc(CCNC(=O)c2ccc(-n3c(C)cc4c3CCCC4)cc2)cc1OC | -8.94% | – |
| COc1ccc(CNC(=O)c2cc3cccc(OC)c3oc2=O)cc1 | -15.9% | – |
| Cc1ccc(NC(=O)c2cccs2)cc1S(=O)(=O)N(C)C | 9.52% | – |
| O=C(NCc1cccc(CNC(=O)Nc2cccc(O)c2)c1)Nc1cccc(O)c1 | -18.9% | – |
| Cc1cc(C)c2nc(-c3ccco3)cc(C(=O)O)c2c1 | – | 39.8 µM (active) |
| COc1ccccc1C(=O)N1CCN=C1SCc1cccnc1 | -5.61% | – |
| COc1ccccc1N1CCN(CC(=O)NC(=O)NCc2ccco2)CC1 | -3.12% | – |
| CC(=O)Nc1cccc(NC(=O)CSc2nccn2Cc2ccc(F)cc2)c1 | -24.5% | – |
| COc1cc(/C=N/NC(=O)c2ccoc2C)ccc1OCCN1CCCCC1 | -8.24% | – |
| Cc1cccc(NC(=O)c2ccc3nc(C(C)C)oc3c2)c1C | 27.1% | – |

| SMILES | activity change, negative = inhibition | Potency |
| --- | --- | --- |
| COc1cc(-c2noc(-c3ccc(N4CCCC4)c([N+](=O)[O-])c3)n2)cc(OC)c1OC | -9.72% | – |
| Cc1nn(-c2ccc(F)cc2)c(-n2cccc2)c1C(=O)N1CCN(c2ccccc2)CC1 | -11.9% | – |
| COc1ccc(C(=O)N(Cc2ccc(N(C)C)cc2)C2CCS(=O)(=O)C2)cc1 (stereo not given) | -30.6% | – |
| COc1cc(OC)c(C(=O)Nc2ccc(N(C)C)cc2)cc1OC | – | 50.1 µM (active) |
| COc1ccccc1Nc1nc(N)nc(CSC(=S)N2CCOCC2)n1 | -23.7% | – |
| CN(C)CCCN(C(=O)c1ccc(S(=O)(=O)N2CCCCCC2)cc1)c1nc2ccc(Br)cc2s1 | – | 28.2 µM (active) |
| Fc1ccc(-c2ccc(CNCc3ccccn3)o2)cc1Cl | – | 31.6 µM (active) |
| Cc1c(CCC(=O)O)c(=O)oc2cc(OCc3ccc(Br)cc3)ccc12 | -16.1% | – |
| CCC(=O)Nc1ccc(C(=O)N2CCN(C(=O)c3ccco3)CC2)cc1 | -11.3% | – |
| COc1ccc2oc(=N)c(C(=O)Nc3ccc(Br)cc3)cc2c1 | -3.61% | – |
| Cc1cc(C)c2sc(NC(=O)c3ccc(S(=O)(=O)N4CCCC4)cc3)nc2c1 | 0.487% | – |
| CSc1ccc(CCNC(=O)c2ccc3c(c2)nc2n3CCOC2)cc1 | 4.23% | – |
| Clc1ccccc1CSc1nnc(-c2ccco2)c(-c2ccco2)n1 | – | 14.1 µM (active) |
| CCOC(=O)c1csc(NC(=O)Nc2cccc(OC)c2)n1 | -4.77% | – |
| CN(c1ccccc1)c1ccc(/C=c2\s/c(=C(/C#N)C(=O)C(C)(C)C)n(Cc3ccco3)c2=O)cc1 | -37.8% | – |
| Cc1cccc(Cc2c(C)nc3nc(SCc4ccccc4Cl)nn3c2C)c1 | 10.9% | – |
| CC(C)=C(NC(=O)c1ccccc1)C(=O)N/N=C(\C)c1ccccc1O | -7% | – |
| Cc1cc(OCC(=O)NC2CCN(C)CC2)ccc1[N+](=O)[O-] | -3.49% | – |
| Cc1ccc(-c2cn3c(n2)sc2cc(C(=O)NCc4cccs4)ccc23)c(C)c1 | 55.2% | – |
| O=C1N/C(=C/c2cccn2-c2ccccc2)C(=O)N1c1cccc(Cl)c1 | -0.902% | – |
| C/C(=C\C(=O)c1cccnc1)Nc1ccc(C)c(C)c1 | – | 50.1 µM (active) |
| CCN(CC)c1ccc(/C=N/NC(=O)c2cnccn2)c(O)c1 | -7.91% | – |
| CN(C(=O)COC(=O)c1cc(-c2ccco2)nc2ccccc12)C1CCS(=O)(=O)C1 (stereo not given) | – | 39.8 µM (active) |
| C(=N\Nc1ccc2ccccc2n1)/c1ccc2c(c1)OCO2 | – | 50.1 µM (active) |
| COc1cc(C(=O)NCCS(=O)(=O)N2CCN(c3ccccc3)CC2)cc(OC)c1OC | -20% | – |
